Laboratory results published in PubChem BioAssay (NCATS).
“And” between values parts separate entries of the source, which are not always exact repeats. Equal values may be shown once. Results filed as inconclusive are left out. A call without a number means that no potency is given here. Where a structure was tested more than once in an assay, its records may differ in their call. Unmarked numbers belong to inactive results. The source made the active and inactive calls. Calls follow the shape of the dose curve; as a rule, active = well fitted inhibition curve with a large enough effect; inconclusive = small, poorly fitted or top-dose-only effect; inactive = flat fitted curve, though single readings scatter.

Tests used:
[1] = test system: CRL-7250; experiment: Cytotoxic Profiling of Annotated Libraries Using Quantitative High-Throughput Screening (AID 1296008); settings: Five cell lines viability, CellTiter-Glo ATP luminescence, 48-72 h; max response: active compounds read low
Outline: (§1)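 Cytotoxicity was measured as CellTiter-Glo ATP luminescence, read after 10 min at room temperature. Compound treatment of the cells lasted 48 or 72 hr at 37 degrees Celsius in a qHTS format.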

[2] = test system: HEK293; experiment: as above; settings: Five cell lines viability, CellTiter-Glo ATP luminescence, 48-72 h; max response: active compounds read low
Outline: as §1

[3] = test system: HaCat; experiment: as above; settings: Five cell lines viability, CellTiter-Glo ATP luminescence, 48-72 h; max response: active compounds read low
Outline: as §1

[4] = test system: KB-3-1; experiment: as above; settings: Five cell lines viability, CellTiter-Glo ATP luminescence, 48-72 h; max response: active compounds read low
Outline: as §1

[5] = test system: NIH3T3; experiment: as above; settings: Five cell lines viability, CellTiter-Glo ATP luminescence, 48-72 h; max response: active compounds read low
Outline: as §1

[6] = test system: MCC-13; experiment: qHTS assay to identify novel small-molecules to repurpose for Merkel cell carcinoma treatment (AID 1296009); settings: MCC and control cell lines, CellTiter-Glo viability, 72 h; series mostly up to 46 µM
Outline: (§2)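 After compound transfer in DMSO, plates were kept 72 hr at 37 degree celsius. Luminescent ATP signal from CellTiter-Glo served as viability measure, normalized against DMSO and no-cell controls.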

[7] = test system: MCC-26; experiment: as above; settings: MCC and control cell lines, CellTiter-Glo viability, 72 h; series mostly up to 46 µM
Outline: as §2

[8] = test system: MKL-1; experiment: as above; settings: MCC and control cell lines, CellTiter-Glo viability, 72 h; series mostly up to 46 µM
Outline: as §2

[9] = test system: MKL-2; experiment: as above; settings: MCC and control cell lines, CellTiter-Glo viability, 72 h; series mostly up to 46 µM
Outline: as §2

[10] = test system: UISO; experiment: as above; settings: MCC and control cell lines, CellTiter-Glo viability, 72 h; series mostly up to 46 µM
Outline: as §2

[11] = test system: WaGa; experiment: as above; settings: MCC and control cell lines, CellTiter-Glo viability, 72 h; series mostly up to 46 µM
Outline: as §2

[12] = test system: HEK293T; experiment: as above; settings: MCC and control cell lines, CellTiter-Glo viability, 72 h
Outline: as §2

[13] = test system: SC27B; experiment: qHTS profiling for inhibitors of Plasmodium falciparum proliferation (AID 504749); settings: P. falciparum in erythrocytes, SYBR Green DNA, 72 h; series mostly up to 28.7 µM
Outline: (§3)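 Three-day growth assay of blood-stage parasites in erythrocytes (0.3% parasitemia, 2.5% hematocrit) at 37 C, 5% CO2, quantified by SYBR Green DNA staining after overnight detergent lysis.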

[14] = test system: W2; experiment: as above; settings: P. falciparum in erythrocytes, SYBR Green DNA, 72 h; series mostly up to 28.7 µM
Outline: as §3

[15] = test system: CRL-7250; experiment: qHTS assay to identify novel small-molecules to repurpose for Merkel cell carcinoma treatment (AID 1296009); settings: MCC and control cell lines, CellTiter-Glo viability, 72 h; at 44.8 µM (top of the series) unless noted
Outline: as §2

[16] = test system: HACAT; experiment: as above; settings: MCC and control cell lines, CellTiter-Glo viability, 72 h
Outline: as §2

[17] = test system: NIH3T3; experiment: as above; settings: MCC and control cell lines, CellTiter-Glo viability, 72 h; at 44.8 µM (top of the series) unless noted
Outline: as §2

[18] = test system: TAB109; experiment: qHTS profiling for inhibitors of Plasmodium falciparum proliferation (AID 504749); settings: P. falciparum in erythrocytes, SYBR Green DNA, 72 h; series mostly up to 28.7 µM
Outline: as §3

[19] = test system: TAB113; experiment: as above; settings: P. falciparum in erythrocytes, SYBR Green DNA, 72 h; series mostly up to 28.7 µM
Outline: as §3

[20] = test system: TAB165; experiment: as above; settings: P. falciparum in erythrocytes, SYBR Green DNA, 72 h; series mostly up to 28.7 µM
Outline: as §3

[21] = at 44.8 µM (top of the series) unless noted
Also: nearly all actives have a fitted effect of over 60% in size.
Potency is read from the fitted curve at half-maximal effect.

## CN(C)CCc1c[nH]c2cccc(OP(=O)(O)O)c12
[1]
  max response: -37.9%
[2]
  max response: -1.43%
[3]
  max response: 4.32%
[4]
  max response: -1.8%
[5]
  max response: -11.6%
[6]
  outcome: inactive
[7]
  Potency: inactive
[8]
  Potency: inactive
[9]
  Potency: inactive
[10]
  Potency: inactive
[11]
  Potency: inactive

## C[C@H](N)C(=O)c1ccccc1
[1]
  max response: -38.6%
[2]
  max response: -0.637%
[3]
  max response: -26.7%
[4]
  max response: -7.79% and 0.534%
[5]
  max response: -1.01%
[6]
  outcome: inactive
[7]
  Potency: inactive
[8]
  Potency: inactive
[9]
  Potency: inactive
[10]
  Potency: inactive
[11]
  Potency: inactive

## [N-]=[N+]=CC(=O)OC[C@H](N)C(=O)O
[1]
  max response: -7.47%
[2]
  max response: 4.4%
[3]
  max response: -3.83%
[4]
  max response: -24.6%
[5]
  max response: -9.9%
[6]
  outcome: inactive
[7]
  Potency: inactive
[8]
  Potency: inactive
[9]
  Potency: inactive
[10]
  Potency: inactive
[11]
  Potency: inactive

## COP(=S)(OC)Oc1cc(Cl)c(Cl)cc1Cl
[1]
  max response: -8.37%
[2]
  max response: 1.74%
[3]
  max response: 4.52%
[4]
  Potency: 0.146 µM (active)
  max response: -14.4%
[5]
  max response: -6.48%
[6]
  outcome: inactive
[7]
  Potency: inactive
[8]
  Potency: inactive
[10]
  Potency: inactive
[11]
  Potency: inactive

## CC(=O)NC1CCSC1=O (stereo not given)
[1]
  max response: -4.93%
[2]
  outcome: inactive
[3]
  max response: -1.96%
[4]
  max response: -11.7% and -14.3%
[5]
  max response: 2.68%
[12]; [21]
  outcome: inactive
[6]
  outcome: inactive
[7]
  Potency: inactive
[8]
  Potency: inactive
[10]
  Potency: inactive
[11]
  Potency: inactive

## C=CCN1C[C@H](C)N([C@H](c2ccc(C(=O)N(CC)CC)cc2)c2cccc(OC)c2)C[C@H]1C
[13]
  Potency: inactive
[14]
  Potency: 15.1 µM (active)
[1]
  max response: 0.0318%
  outcome: inactive
[3]
  outcome: inactive
[4]
  max response: 2.69%
  outcome: inactive
[5]
  max response: -0.106% and 4.66%
[15]
  outcome: inactive
[16]; at 9.27 µM (top of the series)
  outcome: inactive
[16]; at 44.8 µM (top of the series)
  outcome: inactive
[6]
  outcome: inactive
[7]
  Potency: inactive
[8]
  Potency: inactive
[9]
  Potency: inactive
[10]
  Potency: inactive
[11]
  Potency: inactive

## COc1cc(CC(C)N)cc(OC)c1OC (stereo not given)
[1]
  max response: -18.9%
[2]
  max response: -9.05%
[3]
  max response: 2.22%
[4]
  max response: -7.25%
[5]
  max response: -5.38%
[6]
  outcome: inactive
[7]
  Potency: inactive
[8]
  Potency: inactive
[9]
  Potency: inactive
[10]
  Potency: inactive
[11]
  Potency: inactive

## CC1(C)C(C=C(Cl)Cl)C1C(=O)OC(C#N)c1cccc(Oc2ccccc2)c1 (stereo not given)
[1]
  max response: 2.32%
[2]
  max response: 2.42%
[3]
  outcome: inactive
[4]
  max response: 2.32%
[5]
  outcome: inactive
[16]; [21]
  outcome: inactive
[6]
  outcome: inactive
[7]
  Potency: inactive
[8]
  Potency: inactive
[9]
  Potency: inactive
[17]
  outcome: inactive
[10]
  Potency: inactive
[11]
  Potency: inactive

## C[C@]12CC[C@@H]3c4ccc(OC(=O)N(CCCl)CCCl)cc4CC[C@H]3[C@@H]1CC[C@@H]2OP(=O)(O)O
[1]
  Potency: 10.5 µM (active)
  outcome: inactive
[2]
  max response: -12.2%
[3]
  max response: 4.84%
  outcome: inactive
[4]
  max response: -0.529%
  outcome: inactive
[5]
  max response: 2.9%
[15]
  outcome: inactive
[16]; [21]
  outcome: inactive
[6]
  outcome: inactive
[8]
  Potency: inactive
[9]
  Potency: inactive
[10]
  Potency: inactive
[11]
  Potency: inactive

## Cc1ncsc1CCCl
[13]
  Potency: inactive
[18]
  Potency: inactive
[19]
  Potency: inactive
[20]
  Potency: inactive
[14]
  Potency: inactive
[1]
  max response: 3.36%
[2]
  max response: -8.24%
[3]
  max response: -12.7%
[4]
  max response: 6.67%
[5]
  max response: 0.655%
[6]
  outcome: inactive
[7]
  Potency: inactive
[8]
  Potency: inactive
[9]
  Potency: inactive
[10]
  Potency: inactive
[11]
  Potency: inactive

## CCOC(=O)CC(SP(=S)(OC)OC)C(=O)OCC (stereo not given)
[13]
  Potency: inactive
[18]
  Potency: inactive
[19]
  Potency: inactive
[20]
  Potency: inactive
[14]
  Potency: inactive
[1]
  max response: -3.52%
  outcome: inactive
[2]
  outcome: inactive
[3]
  max response: -7.37% and 2.49%
[4]
  max response: -10.3% and -23.1%
[5]
  max response: -6.65% and 2.23%
[15]
  outcome: inactive
[12]; at 44.8 µM (top of the series)
  outcome: inactive
[12]; at 92 µM (top of the series)
  outcome: inactive
[6]
  outcome: inactive
[7]
  Potency: inactive
[8]
  Potency: inactive
[9]
  Potency: inactive
[10]
  Potency: inactive
[11]
  Potency: inactive

## O=C1c2ccccc2C(=O)C1C(=O)C(c1ccccc1)c1ccccc1
[13]
  Potency: inactive
[19]
  Potency: inactive
[20]
  Potency: inactive
[1]
  max response: 3.94%
[2]
  outcome: inactive
[3]
  outcome: inactive
[4]
  max response: -7.07%
[5]
  max response: -11%
[16]; [21]
  outcome: inactive
[12]; [21]
  outcome: inactive
[6]
  outcome: inactive
[7]
  Potency: inactive
[10]
  Potency: inactive
[11]
  Potency: 23.7 µM (active)

## C=C(C)[C@H]1CN[C@H](C(=O)O)[C@H]1CC(=O)O
[13]
  Potency: inactive
[18]
  Potency: inactive
[19]
  Potency: inactive
[20]
  Potency: inactive
[14]
  Potency: inactive
[1]
  max response: 1.07%
[2]
  max response: 0.123%
[3]
  outcome: inactive
[4]
  max response: 4.34%
[5]
  outcome: inactive
[16]; [21]
  outcome: inactive
[6]
  outcome: inactive
[8]
  Potency: inactive
[9]
  Potency: inactive
[17]
  outcome: inactive
[10]
  Potency: inactive
[11]
  Potency: inactive

## CC(=O)OCC1=C(C(=O)O)N2C(=O)[C@@H](N)[C@H]2SC1
[1]
  max response: -3.91%
  outcome: inactive
[2]
  max response: 0.778% and -3.29%
[3]
  max response: -3.66% and 4.2%
[4]
  max response: -19.8%
  outcome: inactive
[5]
  max response: 1.92% and 4.65%
[15]
  outcome: inactive
[6]
  outcome: inactive
[7]
  Potency: inactive
[8]
  Potency: inactive
[10]
  Potency: inactive
